Where “and” joins values, the source holds several entries; their conditions need not be identical. Equal entries are not always repeated. The panel holds about 83,000 compounds, 20% with a hit somewhere; the sample as a whole holds those more often.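 Each cell line was grown in a 96-well plate and treated with one concentration of compound for 48 hours. Values below 10 were considered active.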 Calls of active or inactive are those of the source.
How the values were obtained:
Test in all cases: NCI-60 one-dose screen, 48 h (100 = growth as untreated, 0 = no growth, -100 = all killed)
Details in all cases: 10 µM unless noted
HCT-15 colon = tested on: HCT-15 colon
HT29 colon = tested on: HT29 colon
SNB-75 CNS = tested on: SNB-75 CNS
U251 CNS = tested on: U251 CNS
PC-3 prostate = tested on: PC-3 prostate
SK-MEL-5 melanoma = tested on: SK-MEL-5 melanoma
UACC-62 melanoma = tested on: UACC-62 melanoma
LOX IMVI melanoma = tested on: LOX IMVI melanoma
SK-MEL-28 melanoma = tested on: SK-MEL-28 melanoma
SNB-19 CNS = tested on: SNB-19 CNS

Measured: growth

Nn1c(-c2ccc(Cl)cc2)nc2c(-c3ccc(Cl)cc3)nc3ccc(Cl)cc3c2c1=O
active: HT29 colon 7.88% | SNB-75 CNS -51.4% | U251 CNS -63.5% | SK-MEL-28 melanoma -67.2%
inactive: HCT-15 colon 58.2% | PC-3 prostate 36.6% | SK-MEL-5 melanoma 52.5% | UACC-62 melanoma 30.3% | LOX IMVI melanoma 20.2%

O=C(O)C1C2CCC1C(O)C2 (stereo unspecified)
inactive: HCT-15 colon 106% and 103% | HT29 colon 102% | SNB-75 CNS 101% and 92.9% | U251 CNS 94.6% and 99.6% | PC-3 prostate 110% and 95.9% | SK-MEL-5 melanoma 101% and 110% | UACC-62 melanoma 110% and 108% | LOX IMVI melanoma 95.4% and 95.5% | SK-MEL-28 melanoma 104% and 110%

CCN(CC)CCCN1C(=O)c2c(c(C)c3c(oc4cc(OC)ccc43)c2C)C1=O
inactive: HCT-15 colon 80.6% | HT29 colon 86.9% | SNB-75 CNS 146% | U251 CNS 103% | PC-3 prostate 85.3% | SK-MEL-5 melanoma 77.6% | UACC-62 melanoma 102% | LOX IMVI melanoma 87.7%
active: SK-MEL-28 melanoma -82.6%

COC1/C=C/OC2(C)Oc3c(C)c(O)c4c(O)c(c(C=NOC(c5ccccc5)c5ccccc5)c(O)c4c3C2=O)NC(=O)/C(C)=C/C=C/C(C)C(O)C(C)C(O)C(C)C(OC(C)=O)C1C (stereo unspecified)
inactive: HCT-15 colon 13.2% | SNB-75 CNS 17.2% | U251 CNS 10.4%
active: HT29 colon -12.1% | PC-3 prostate 9.81% | SK-MEL-5 melanoma 6.07% | UACC-62 melanoma -4.64% | LOX IMVI melanoma 0.468% | SK-MEL-28 melanoma -7.28%

CCCCC1COc2cccc3c2N1C=C/C3=C\C(=O)N(C)c1cccc(Cl)c1 (stereo unspecified)
inactive: HCT-15 colon 99.4% | HT29 colon 109% | SNB-75 CNS 93% | U251 CNS 101% | PC-3 prostate 89.6% | SK-MEL-5 melanoma 102% | UACC-62 melanoma 85.9% | LOX IMVI melanoma 99% | SK-MEL-28 melanoma 104%

c1ccc(Cc2cccc[n+]2C(c2ccccc2)c2ccccc2)cc1
inactive: HCT-15 colon 93.1% | HT29 colon 31.8% | SNB-75 CNS 50.8% | U251 CNS 42.5% | PC-3 prostate 35.8% | UACC-62 melanoma 37.7% | LOX IMVI melanoma 58.2% | SK-MEL-28 melanoma 41.6%

COc1ccc2c(c1)oc1c(C)c3c(c(C)c12)C(=O)N(Nc1ccccc1)C3=O
inactive: HCT-15 colon 105% | HT29 colon 106% | SNB-75 CNS 94.5% | SNB-19 CNS 99% | U251 CNS 108% | PC-3 prostate 109% | UACC-62 melanoma 98.5% | LOX IMVI melanoma 100% | SK-MEL-28 melanoma 95.3%

COc1ccc(Cn2cc(C(=O)Nc3cccnc3Nc3ccccc3)nn2)cc1
inactive: HCT-15 colon 94.8% | HT29 colon 106% | SNB-75 CNS 89.2% | U251 CNS 99.5% | PC-3 prostate 91% | SK-MEL-5 melanoma 90.2% | UACC-62 melanoma 83.2% | LOX IMVI melanoma 92% | SK-MEL-28 melanoma 113%

N#CC1C(=O)c2ccccc2C1c1ccccc1 (stereo unspecified)
inactive: HCT-15 colon 101% and 95.5% | HT29 colon 114% and 110% | SNB-75 CNS 89.5% and 93.2% | U251 CNS 98.6% and 99.8% | PC-3 prostate 111% and 116% | SK-MEL-5 melanoma 96.8% and 103% | UACC-62 melanoma 100% and 101% | LOX IMVI melanoma 91.5% and 98.1% | SK-MEL-28 melanoma 107% and 117%

O=C1/C(=C/c2ccccc2[N+](=O)[O-])Cc2ccccc21
45.9% (inactive) and 4.22% (active): SK-MEL-28 melanoma
active: HCT-15 colon -56.9% and 5.02% | HT29 colon -44% and -37.1% | LOX IMVI melanoma -61.1% and 5.09%
inactive: SNB-75 CNS 40.8% and 43.5% | U251 CNS 24.9% and 32.7% | PC-3 prostate 27.2% and 30.4% | SK-MEL-5 melanoma 47.2% and 69.5% | UACC-62 melanoma 29.5% and 25.5%

O=S(=O)(O)c1ccc(N=Nc2ccc(N=Nc3cccc4ccccc34)c(S(=O)(=O)O)c2)cc1
inactive: HCT-15 colon 114% | HT29 colon 105% | SNB-75 CNS 89.7% | U251 CNS 102% | PC-3 prostate 84.5% | SK-MEL-5 melanoma 86.4% | UACC-62 melanoma 98.4% | LOX IMVI melanoma 94.1% | SK-MEL-28 melanoma 110%

Cc1ccc(-c2nc(C#N)c(S(=O)(=O)N(C)C)o2)cc1
inactive: HCT-15 colon 19.7% | HT29 colon 97.7% | SNB-75 CNS 83.7% | U251 CNS 93.3% | PC-3 prostate 103% | SK-MEL-5 melanoma 92.5% | UACC-62 melanoma 97.5% | LOX IMVI melanoma 49.8% | SK-MEL-28 melanoma 102%

Cn1cc(-c2nonc2-c2cn(C)c3ccc(Br)cc23)c2ccccc21
inactive: HCT-15 colon 26.1% | U251 CNS 23.3% | PC-3 prostate 32% | SK-MEL-5 melanoma 37.2% | UACC-62 melanoma 21.8% | LOX IMVI melanoma 31.2% | SK-MEL-28 melanoma 55.9%
active: HT29 colon 9.17% | SNB-75 CNS -0.37%

N=c1c2c(-c3ccccc3)c(-c3ccccc3)oc2ncn1NC(=O)c1cccnc1
inactive: HCT-15 colon 95.6% | HT29 colon 104% | SNB-75 CNS 105% | U251 CNS 102% | PC-3 prostate 93.6% | SK-MEL-5 melanoma 93.4% | UACC-62 melanoma 104% | LOX IMVI melanoma 95% | SK-MEL-28 melanoma 119%

COc1cc(CNC(=O)CCCC/C=C/C(C)C)ccc1O
inactive: HCT-15 colon 104% and 96.9% | HT29 colon 104% | SNB-75 CNS 93% and 100% | U251 CNS 101% and 98% | PC-3 prostate 86.6% and 88.1% | SK-MEL-5 melanoma 97.8% and 97.5% | UACC-62 melanoma 96.6% and 104% | LOX IMVI melanoma 89% and 86.9% | SK-MEL-28 melanoma 116% and 112%

CC1(Cc2ccccc2)CC2=C(C(=O)O1)C(c1ccccc1)NC(=O)N2 (stereo unspecified)
inactive: HCT-15 colon 106% | HT29 colon 96.8% | SNB-75 CNS 79.3% | U251 CNS 104% | PC-3 prostate 92% | UACC-62 melanoma 91.5% | LOX IMVI melanoma 95.3% | SK-MEL-28 melanoma 116%

Cn1c(=O)c2c(nc(Nc3cc(=O)[nH]c(=O)[nH]3)n2Cc2ccccc2)n(C)c1=O
inactive: HCT-15 colon 98.3% | U251 CNS 12.2% | PC-3 prostate 92.2% | SK-MEL-5 melanoma 98.1% | UACC-62 melanoma 88.3% | LOX IMVI melanoma 92.3% | SK-MEL-28 melanoma 101%
active: HT29 colon -4.46% | SNB-75 CNS -21%

COc1ccc(/C=N\Nc2nc(SCC(C)C)nc(-c3ccc(OC)cc3)c2C#N)cc1
inactive: HCT-15 colon 71% | HT29 colon 56.4% | PC-3 prostate 53.6% | SK-MEL-5 melanoma 77.2% | UACC-62 melanoma 86.1% | LOX IMVI melanoma 31.9% | SK-MEL-28 melanoma 101%
active: SNB-75 CNS -23.3% | U251 CNS -7.88%

C=C1CCC2C3(C)COC(c4ccc(NC(C)=O)cc4)OC3CCC2(C)C1C/C=C1/C(=O)OCC1O (stereo unspecified)
inactive: HCT-15 colon 63.3% | HT29 colon 52.2% | SNB-75 CNS 63.9% | U251 CNS 54.7% | PC-3 prostate 42.2% | SK-MEL-5 melanoma 29% | UACC-62 melanoma 81% | LOX IMVI melanoma 55.4% | SK-MEL-28 melanoma 88.6%

O=C(c1cccc(Br)c1)N1CCN(c2ccnc3cc(Cl)ccc23)CC1
inactive: HCT-15 colon 90.3% | HT29 colon 81.7% | SNB-75 CNS 117% | U251 CNS 78.2% | PC-3 prostate 79% | SK-MEL-5 melanoma 82.2% | UACC-62 melanoma 70.1% | LOX IMVI melanoma 102% | SK-MEL-28 melanoma 95.7%

Cc1ccc(NC(=O)c2sc3nc(C)c(C(=O)c4ccccc4)cc3c2N)cc1
inactive: HCT-15 colon 83.1% | HT29 colon 102% | SNB-75 CNS 70.7% | U251 CNS 88.5% | PC-3 prostate 92.2% | UACC-62 melanoma 79.5% | LOX IMVI melanoma 94.9% | SK-MEL-28 melanoma 92%

Nc1ncc(-c2ccc3ncnc(N4CCc5ccc(Cl)cc54)c3c2)cc1C(F)(F)F
inactive: HCT-15 colon 14.9% | U251 CNS 28.4% | PC-3 prostate 15.4% | SK-MEL-5 melanoma 22.6% | UACC-62 melanoma 10.5% | LOX IMVI melanoma 11.7% | SK-MEL-28 melanoma 28.7%
active: HT29 colon 9.27% | SNB-75 CNS -23.4%

O=C(O)c1ccccc1Cc1ccc(F)c2ccccc12
inactive: HCT-15 colon 108% and 99.4% | HT29 colon 116% and 107% | SNB-75 CNS 93.6% and 77.4% | U251 CNS 115% and 104% | PC-3 prostate 120% and 90.7% | SK-MEL-5 melanoma 96.2% and 102% | UACC-62 melanoma 101% and 106% | LOX IMVI melanoma 100% and 98.9% | SK-MEL-28 melanoma 105%

Nc1ccccc1SC(CC(=O)c1ccccc1)c1ccc([N+](=O)[O-])cc1 (stereo unspecified)
inactive: HCT-15 colon 87.7% and 59% | HT29 colon 19.7% and 39.1% | SNB-75 CNS 84.6% and 80.8% | U251 CNS 62.6% and 57.4% | PC-3 prostate 70.9% and 59.6% | SK-MEL-5 melanoma 105% | UACC-62 melanoma 90.9% and 84.5% | LOX IMVI melanoma 41.7% and 45.5% | SK-MEL-28 melanoma 94.4% and 99.6%

N#CSc1c[nH]c2ccc(/C=C/C(=O)/C=C(/C=C/c3ccc4[nH]cc(SC#N)c4c3)OB(F)F)cc12
inactive: SNB-75 CNS 18%
active: HCT-15 colon -73.7% | HT29 colon -53.6% | U251 CNS -27% | PC-3 prostate -22.5% | SK-MEL-5 melanoma 9.1% | UACC-62 melanoma -43% | LOX IMVI melanoma -91.4% | SK-MEL-28 melanoma -1.41%

N=C(N)c1ccc(-c2ccc(-c3ccc(Cl)c(Cl)c3)s2)cc1
inactive: SNB-75 CNS 103% | UACC-62 melanoma 88.6% | SK-MEL-28 melanoma 107%
active: HCT-15 colon -62.5% | HT29 colon 6.02% | SNB-19 CNS -23.8% | U251 CNS -65.9% | PC-3 prostate -24.1% | LOX IMVI melanoma -71.3%
